Test results reported in PubChem BioAssay (NCATS).
Where “and” joins values, the source holds several entries; their conditions need not be identical. Equal values may be shown once. Unmarked numbers belong to inactive results. Inconclusive results are not listed. Where a call stands in place of a potency, no number is given. Calls of active or inactive are those of the source. Unless noted, the call rests on the fitted dose curve; in most records, active means well fitted curve in the direction sought with a large enough effect; inconclusive means small, poorly fitted or top-dose-only effect, or another doubt; inactive means no such curve, though single readings can be large; an effect the other way counts as inactive or inconclusive.

What was measured:
[1] = Cellular Toxicity (caspase-3) N2a (AID 665);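 further: compound exposure lasted 16 h at 37 °C before readout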
Outline: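 Plated mouse neuroblastoma N2a cells received titrated compounds for 16 h in complete medium. Caspase activity was then detected with a peptide-aminoluciferin luminescent reagent.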

[2] = Cellular Toxicity (caspase-3) NIH 3T3 (AID 666);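 further: caspase signal read after 16 h compound exposure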
Outline: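 Concentration-response qHTS in NIH 3T3 mouse fibroblasts scores caspase-3/7 activation as rising luminescence after 16 hr compound exposure. Signals are scaled between DMSO-only and 100 uM tamoxifen.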

[3] = target: Cytochrome P450 3A4 (Homo sapiens) (UniProt P08684); test: qHTS Assay for Activators of Cytochrome P450 3A4 (AID 885); further: nearly all actives have a fitted effect of over 65% in size
Cytochrome P450 3A4 (Homo sapiens), sequence (P08684 whole entry, looked up): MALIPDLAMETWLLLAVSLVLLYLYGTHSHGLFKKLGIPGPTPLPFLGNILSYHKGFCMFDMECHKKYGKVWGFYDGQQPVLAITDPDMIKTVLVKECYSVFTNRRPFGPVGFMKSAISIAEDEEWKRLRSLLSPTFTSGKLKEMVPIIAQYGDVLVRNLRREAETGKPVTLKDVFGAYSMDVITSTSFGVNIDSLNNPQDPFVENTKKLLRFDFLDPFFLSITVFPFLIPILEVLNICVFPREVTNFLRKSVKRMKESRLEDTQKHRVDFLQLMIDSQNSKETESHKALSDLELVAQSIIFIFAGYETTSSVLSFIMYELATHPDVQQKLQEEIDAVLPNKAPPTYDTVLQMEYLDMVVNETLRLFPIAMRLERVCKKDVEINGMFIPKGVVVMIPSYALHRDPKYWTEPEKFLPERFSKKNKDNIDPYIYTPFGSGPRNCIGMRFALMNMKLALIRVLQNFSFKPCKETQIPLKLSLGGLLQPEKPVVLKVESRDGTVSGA
Outline: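 20nM CYP3A4 + 25uM Luciferin-PPXE (=KM), 200mM KPO4; cpd 10 min RT; NADPH regen, 60 min RT; stop w/ detection buffer, 20 min; luminescence. Normalized to 57 uM ketoconazole.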

[4] = Cell Viability - LYMP2-001 (AID 921); further: nearly all actives have a fitted effect of over 70% in size; further: potency means the concentration at half of the fitted maximal effect
Outline: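 Human lymphoblastoid LYMP2-001 cells, 2500 per well, in complete medium, treated 24 h at 37 C. Viability from cellular ATP by CellTiter-Glo luminescence; AC50 from Hill-equation fits of qHTS concentration-response.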

[5] = MultiTox-Fluor Cytotoxicity Assay - LYMP1-001 - Dead Cells (AID 946); further: potency means the concentration at half of the fitted maximal effect
Outline: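 AC50 from Hill fit of concentration-response; data normalized to DMSO (basal) and 15 uM tetraoctylammonium bromide (100%). LYMP1-001 lymphoblastoid cells, 2500/well, 16 hr compound at 37 C; dead-cell protease fluorescence, Ex/Em 485/520.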

[6] = Cell Viability - LYMP1-002 - Assay at 16 hr (AID 948); further: potency means the concentration at half of the fitted maximal effect
Outline: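 LYMP1-002 human lymphoblastoid cells, 2500/well, were treated with compounds for 16 hr at 37 C in complete medium. Viability was read as intracellular ATP by CellTiter-Glo luminescence, and AC50 was derived from a Hill fit to concentration-response data.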

[7] = MultiTox-Fluor Cytotoxicity Assay - LYMP1-002 - Live Cells (AID 955);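 further: cells exposed to compound for 16 hours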; further: potency means the concentration at half of the fitted maximal effect
Outline: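 Cytotoxicity in the human lymphoblastoid line LYMP1-002 is measured as loss of live-cell protease activity after 16 h treatment in complete culture medium. AC50 is derived from Hill-equation fits of qHTS concentration-response data.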

[8] = target: Cytochrome P450 2D6 (Homo sapiens) (UniProt P10635); test: qHTS Assay for Inhibitors and Substrates of Cytochrome P450 2D6 (AID 891);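 further: luciferin methyl ether substrate demethylated by CYP2D6 with NADPH regeneration; nearly all actives have a fitted effect of over 60% in size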
Cytochrome P450 2D6 (Homo sapiens), sequence (P10635 whole entry, looked up): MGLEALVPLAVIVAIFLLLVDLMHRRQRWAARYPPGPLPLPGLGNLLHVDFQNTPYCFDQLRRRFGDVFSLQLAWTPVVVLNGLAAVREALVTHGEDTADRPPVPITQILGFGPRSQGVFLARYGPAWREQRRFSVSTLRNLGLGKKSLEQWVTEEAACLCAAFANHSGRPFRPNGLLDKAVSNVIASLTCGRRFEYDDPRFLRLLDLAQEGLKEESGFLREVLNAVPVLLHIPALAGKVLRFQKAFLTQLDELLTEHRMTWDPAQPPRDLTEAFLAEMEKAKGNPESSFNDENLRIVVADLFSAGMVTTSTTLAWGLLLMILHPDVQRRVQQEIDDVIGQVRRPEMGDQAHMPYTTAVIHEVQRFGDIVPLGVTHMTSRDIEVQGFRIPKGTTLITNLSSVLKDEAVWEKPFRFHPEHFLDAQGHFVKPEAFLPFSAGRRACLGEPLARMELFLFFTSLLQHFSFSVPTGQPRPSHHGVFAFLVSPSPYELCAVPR
Outline: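 Human CYP2D6 (5 nM) with 30 uM Luciferin-ME EGE (at Km) in 100 mM KPO4, compound preincubated 10 min, then NADPH regeneration system for 60 min at room temperature. Luciferin read by luminescence; normalized to 1.43 uM quinidine.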

[9] = target: Cytochrome P450 2C19 (Homo sapiens) (UniProt P33261); test: qHTS Assay for Inhibitors and Substrates of Cytochrome P450 2C19 (AID 899); further: nearly all actives have a fitted effect of over 60% in size
Cytochrome P450 2C19 (Homo sapiens), sequence (P33261 whole entry, looked up): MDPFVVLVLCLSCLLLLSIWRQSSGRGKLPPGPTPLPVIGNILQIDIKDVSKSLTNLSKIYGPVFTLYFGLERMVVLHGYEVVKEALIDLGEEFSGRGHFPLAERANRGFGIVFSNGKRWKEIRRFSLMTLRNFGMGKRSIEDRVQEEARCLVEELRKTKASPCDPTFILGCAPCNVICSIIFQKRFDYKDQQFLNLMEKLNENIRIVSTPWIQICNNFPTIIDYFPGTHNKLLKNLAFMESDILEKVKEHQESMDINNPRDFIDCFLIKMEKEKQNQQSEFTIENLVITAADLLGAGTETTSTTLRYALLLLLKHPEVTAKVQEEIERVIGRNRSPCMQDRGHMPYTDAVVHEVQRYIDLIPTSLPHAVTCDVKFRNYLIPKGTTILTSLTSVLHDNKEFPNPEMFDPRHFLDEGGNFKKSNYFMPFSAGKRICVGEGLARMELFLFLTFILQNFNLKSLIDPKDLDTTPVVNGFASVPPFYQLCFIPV
Outline: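 Signal comes from luciferase acting on luciferin released by CYP2C19-mediated hydroxylation of Luciferin-H EGE, 10uM (KM). Assay mix: 5nM enzyme, 50mM KPO4; 60 min at 37C with NADPH regeneration. Data normalized against 57uM ketoconazole.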

[10] = target: Guanine nucleotide-binding protein G(i) subunit alpha-1 (Homo sapiens) (UniProt P63096); test: qHTS Assay for Inhibitors of RGS12 GoLoco Motif Activity (Green Fluorophore) (AID 879);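 further: negative values mean loss of peptide binding seen as reduced polarization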
Guanine nucleotide-binding protein G(i) subunit alpha-1 (Homo sapiens), sequence (P63096 whole entry, looked up): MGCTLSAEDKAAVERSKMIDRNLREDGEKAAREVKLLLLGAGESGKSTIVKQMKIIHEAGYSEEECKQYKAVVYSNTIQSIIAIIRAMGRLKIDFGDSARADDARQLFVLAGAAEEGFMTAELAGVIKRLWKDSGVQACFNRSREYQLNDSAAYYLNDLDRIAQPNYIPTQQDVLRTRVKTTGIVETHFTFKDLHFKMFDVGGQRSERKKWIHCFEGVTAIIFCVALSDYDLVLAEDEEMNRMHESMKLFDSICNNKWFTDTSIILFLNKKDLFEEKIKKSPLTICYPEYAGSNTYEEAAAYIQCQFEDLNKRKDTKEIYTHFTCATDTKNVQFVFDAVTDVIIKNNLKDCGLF
Outline: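 Fluorescence polarization assay: 50 nM Gαi1 with 10 nM FITC-labeled RGS12 GoLoco peptide in 10 mM Tris pH 7.5, 150 mM NaCl, 0.1 mM GDP, 0.05% NP40, 10 min at room temperature with compound.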

[11] = target: Cytochrome P450 2C9 (Homo sapiens) (UniProt P11712); test: qHTS Assay for Inhibitors and Substrates of Cytochrome P450 2C9 (AID 883); further: nearly all actives have a fitted effect of over 60% in size; further: potency means the concentration at half of the fitted maximal effect
Cytochrome P450 2C9 (Homo sapiens), sequence (P11712 whole entry, looked up): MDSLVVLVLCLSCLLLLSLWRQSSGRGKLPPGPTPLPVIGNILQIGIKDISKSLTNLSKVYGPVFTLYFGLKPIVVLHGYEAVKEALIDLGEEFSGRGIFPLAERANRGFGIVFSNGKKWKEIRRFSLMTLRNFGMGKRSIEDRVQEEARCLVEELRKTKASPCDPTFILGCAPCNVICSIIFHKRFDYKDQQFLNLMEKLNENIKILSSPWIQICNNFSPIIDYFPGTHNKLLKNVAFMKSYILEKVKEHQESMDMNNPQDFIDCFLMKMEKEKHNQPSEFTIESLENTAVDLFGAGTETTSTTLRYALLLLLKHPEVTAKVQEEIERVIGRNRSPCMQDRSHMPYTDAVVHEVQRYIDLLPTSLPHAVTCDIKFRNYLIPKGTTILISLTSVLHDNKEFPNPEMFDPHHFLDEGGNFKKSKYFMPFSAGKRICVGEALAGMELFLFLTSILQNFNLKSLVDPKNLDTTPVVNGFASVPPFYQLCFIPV
Outline: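 Signal: luciferase luminescence reporting luciferin produced by CYP2C9. Conditions: 10nM enzyme, Luciferin-H 100uM at KM, 25mM KPO4, 37C, 60 min NADPH-driven reaction. Reference: 57uM sulphaphenazole as 100% inhibition.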

[12] = target: Cytochrome P450 3A4 (Homo sapiens) (UniProt P08684); test: qHTS Assay for Inhibitors and Substrates of Cytochrome P450 3A4 (AID 884); further: nearly all actives have a fitted effect of over 50% in size; further: potency means the concentration at half of the fitted maximal effect; on activity change, negative = inhibition: series mostly up to about 57 µM
Outline: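 20 nM human CYP3A4 with 25 uM Luciferin-PPXE (at KM) in 200 mM KPO4, preincubated 10 min with compound; NADPH regeneration started a 60 min RT reaction. Luciferin detected by luminescence, normalized to 57 uM ketoconazole as full inhibition.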

[13] = qHTS Assay for Identification of Small Molecule Antagonists for NFkB Signaling Pathway (AID 895; active means well fitted inhibition curve with a large enough effect in the signal ratio, with a control signal flat, not every such curve was filed as active; the % refers to the signal ratio)
Outline: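 ME-180 NFkB-bla cells (beta-lactamase under NFkB response element), plated overnight, treated with compound then 10 pM TNF alpha (about EC50) for 5 hrs at 37 C. LiveBLAzer FRET read at 460/530 nm emission, 405 nm excitation.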

[14] = qHTS Assay for Identification of Small Molecule Agonists for Thrombopoietin (TPO) Signaling Pathway (AID 917)
Outline: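 Murine Ba/F3 cells expressing human TPO receptor and GPIIb-promoter luciferase, IL-3-starved overnight, given compound plus TPO at 26 pM (EC50). After 24 h at 37 C, 5% CO2, luminescence read.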

[15] = target: Muscarinic acetylcholine receptor M1 (Rattus norvegicus) (UniProt P08482); test: qHTS Assay for Antagonists of Acetylcholine Muscarinic M1 Receptor: Measurement of IP-One Response (AID 944); further: nearly all actives have a fitted effect of over 75% in size; further: potency means the concentration at half of the fitted maximal effect
Muscarinic acetylcholine receptor M1 (Rattus norvegicus), sequence (P08482 whole entry, looked up): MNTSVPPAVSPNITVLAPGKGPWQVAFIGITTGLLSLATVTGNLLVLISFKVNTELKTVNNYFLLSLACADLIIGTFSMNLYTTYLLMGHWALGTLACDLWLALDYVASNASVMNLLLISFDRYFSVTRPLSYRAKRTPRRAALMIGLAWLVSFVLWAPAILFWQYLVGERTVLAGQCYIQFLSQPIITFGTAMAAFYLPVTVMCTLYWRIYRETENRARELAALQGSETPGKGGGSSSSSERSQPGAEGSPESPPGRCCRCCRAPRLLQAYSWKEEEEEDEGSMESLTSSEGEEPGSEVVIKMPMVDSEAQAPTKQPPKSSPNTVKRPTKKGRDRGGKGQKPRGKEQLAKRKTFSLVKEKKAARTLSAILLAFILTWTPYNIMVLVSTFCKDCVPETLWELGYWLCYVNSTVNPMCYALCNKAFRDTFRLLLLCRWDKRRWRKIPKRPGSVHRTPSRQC
Outline: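 Steps: plate transfected CHO-M1 cells overnight; add test compound, 10 min; add carbachol (200 nM, EC80) in stimulation buffer with LiCl; incubate 30 min; add labelled IP1 tracer and anti-IP1 antibody in lysis buffer; read HTRF after 10 min.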

[16] = target: Pyruvate kinase (Leishmania mexicana) (UniProt Q27686); test: qHTS Validation Assay for Inhibitors of Leishmania Mexicana Pyruvate Kinase (AID 945)
Pyruvate kinase (Leishmania mexicana), sequence (Q27686 2-499 E452W): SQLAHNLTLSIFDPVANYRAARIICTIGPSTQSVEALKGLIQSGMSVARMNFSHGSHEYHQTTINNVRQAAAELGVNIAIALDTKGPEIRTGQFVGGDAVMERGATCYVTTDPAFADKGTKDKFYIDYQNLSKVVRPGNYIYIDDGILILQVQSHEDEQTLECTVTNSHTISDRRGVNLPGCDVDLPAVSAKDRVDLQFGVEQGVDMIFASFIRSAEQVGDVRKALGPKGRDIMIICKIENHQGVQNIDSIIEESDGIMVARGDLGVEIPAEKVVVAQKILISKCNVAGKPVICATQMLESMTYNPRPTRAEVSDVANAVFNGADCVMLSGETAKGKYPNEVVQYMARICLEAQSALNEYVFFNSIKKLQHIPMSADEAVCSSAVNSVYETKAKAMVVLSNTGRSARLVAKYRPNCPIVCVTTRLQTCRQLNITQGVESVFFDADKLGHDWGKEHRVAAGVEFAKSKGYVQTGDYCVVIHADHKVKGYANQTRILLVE
Outline: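 Substrate mix (0.5 mM PEP, 0.1 mM ADP, 7 mM MgCl2, 50 mM KCl, pH 7.2 imidazole) received compound by pin tool, then 0.2 nM LmPYK E451W. After 1 h at room temperature, PKLight was added and luminescence measured.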

[17] = target: Pyruvate kinase PKM (Homo sapiens) (UniProt P14618); test: qHTS Assay for Activators of Human Muscle Pyruvate Kinase (AID 954; active means well fitted curve in the direction sought with a large enough effect, not every such curve was filed as active)
Pyruvate kinase PKM (Homo sapiens), sequence (P14618 whole entry, looked up): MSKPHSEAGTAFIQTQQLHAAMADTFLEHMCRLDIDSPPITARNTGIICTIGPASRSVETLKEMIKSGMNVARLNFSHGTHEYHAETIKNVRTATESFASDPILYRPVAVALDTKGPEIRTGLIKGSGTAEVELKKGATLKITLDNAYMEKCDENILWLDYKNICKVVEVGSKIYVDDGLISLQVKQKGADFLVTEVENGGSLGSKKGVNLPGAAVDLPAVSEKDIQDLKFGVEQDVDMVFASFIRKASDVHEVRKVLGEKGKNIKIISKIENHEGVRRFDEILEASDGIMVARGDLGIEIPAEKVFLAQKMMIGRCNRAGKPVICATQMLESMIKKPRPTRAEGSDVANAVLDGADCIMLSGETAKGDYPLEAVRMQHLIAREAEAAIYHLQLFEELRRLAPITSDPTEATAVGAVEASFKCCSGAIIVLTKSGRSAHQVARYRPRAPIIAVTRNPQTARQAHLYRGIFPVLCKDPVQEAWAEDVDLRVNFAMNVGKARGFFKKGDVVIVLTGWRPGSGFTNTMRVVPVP
Outline: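 Luminescence from a luciferase ATP-detection/stop reagent reported PKM2 activity. Reactions contained 0.1 nM purified human enzyme, 0.5 mM PEP, 0.1 mM ADP and 7 mM MgCl2 at pH 7.2, run 1 h at RT.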

[18] = qHTS Assay for Identification of Small Molecule Antagonists for Thrombopoietin (TPO) Signaling Pathway (AID 918); conditions: TPO-dependent cell signaling reporter, antagonist mode; further: potency means the concentration at half of the fitted maximal effect; nearly all actives have a fitted effect of over 60% in size
Outline: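 First, Ba/F3 reporter cells expressing human TPO receptor were held overnight without IL-3. Next, compound and 26 pM TPO were added. After 24 hrs incubation at 37 C, luciferase luminescence under the Glycoprotein IIb promoter was recorded.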

[19] = Confirmation and Secondary Assay for Modulators of Hemoglobin Beta Chain Splicing at IVS2 654 locus (AID 910);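 further: HeLa cells stably carrying EGFP split by mutant beta-globin IVS2-654 intron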
Outline: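 HeLa cells stably expressing EGFP interrupted by β-globin IVS2-654 intron, seeded overnight in Opti-MEM/2% FCS, then treated 2 days at 37 °C. Restored splicing read as total peak GFP intensity per well by laser scanning cytometry (488 nm excitation, 500–520 nm emission); 500 nM antisense PNA as control.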

O=C1C2CC=CCC2C(=O)N1SC(Cl)(Cl)Cl (configuration not stated)
outcome [1]: inactive | Potency [2]: inactive | outcome [3]: inactive | Potency [4]: 2 µM (active) and 5.01 µM (active) | Potency [5]: 10 µM (active) | Potency [6]: 7.94 µM (active) and 10 µM (active) | Potency [7]: 6.31 µM (active) and 5.01 µM (active)

C=CCN=C=S
outcome [1]: inactive | Potency [2]: inactive | outcome [3]: inactive | Potency [4]: inactive | Potency [5]: inactive | Potency [6]: inactive | Potency [7]: inactive

CC(C)(C)c1cc(O)ccc1O
outcome [1]: inactive | Potency [2]: inactive | activity change, negative = inhibition [8]: 11.9% [at 11.4 µM] | activity, negative = inhibition [9]: -31.1% [at 11.4 µM] | Potency [4]: 39.8 µM (active) | Potency [5]: inactive | Potency [6]: inactive | Potency [7]: inactive

ClCC1CO1 (configuration not stated)
outcome [1]: inactive | Potency [2]: inactive | Potency [5]: inactive | Potency [6]: inactive | Potency [7]: inactive

CCCCCl
outcome [1]: inactive | Potency [2]: inactive | Potency [4]: inactive | Potency [5]: inactive | Potency [6]: inactive | Potency [7]: inactive

O=C1C=CC(=O)C=C1
outcome [1]: inactive | Potency [2]: inactive | Potency [10]: inactive | Potency [11]: inactive | Potency [12]: inactive | Potency [8]: inactive | Potency [13]: inactive | Potency [9]: inactive | Potency [14]: inactive | Potency [15]: inactive | Potency [16]: inactive | Potency [5]: inactive | Potency [6]: inactive | outcome [17]: inactive | Potency [7]: inactive

CC(C)(C)c1cc(C=C(C#N)C#N)cc(C(C)(C)C)c1O
Potency [10]: inactive | Potency [11]: 31.6 nM (active) | Potency [12]: 3.16 µM (active) | outcome [3]: inactive | Potency [18]: 1.58 µM (active) | Potency [15]: 1.41 µM (active) | Potency [16]: inactive | outcome [17]: inactive

O=C/C=C/c1ccccc1
outcome [1]: inactive | Potency [2]: inactive | Potency [4]: inactive | Potency [5]: inactive | Potency [6]: inactive | Potency [7]: inactive

O=[N+]([O-])c1ccccc1
outcome [1]: inactive | Potency [2]: inactive | Potency [4]: inactive | Potency [5]: inactive | Potency [6]: inactive | Potency [7]: inactive

ClC=C(Cl)Cl
outcome [1]: inactive | Potency [2]: inactive | Potency [12]: inactive | Potency [4]: inactive | Potency [5]: inactive | Potency [6]: inactive | Potency [7]: inactive

O=C1CCO1
outcome [1]: inactive | Potency [2]: inactive | outcome [19]: inactive | Potency [4]: inactive | Potency [5]: inactive | Potency [6]: inactive | Potency [7]: inactive

[O]=[Cd]
outcome [1]: inactive | Potency [2]: inactive | Potency [4]: inactive | Potency [5]: inactive | Potency [6]: inactive | Potency [7]: inactive

[O]=[Cr](=[O])([OH])[O][Cr](=[O])(=[O])[OH]
outcome [1]: inactive | Potency [12]: inactive | Potency [4]: 12.6 µM (active) and 6.31 µM (active) | Potency [5]: inactive | Potency [6]: inactive | Potency [7]: inactive

O=[N+]([O-])c1ccc(F)c([N+](=O)[O-])c1
outcome [1]: inactive | Potency [2]: inactive | Potency [5]: inactive | Potency [6]: inactive | Potency [7]: inactive

S=C=S
outcome [1]: inactive | Potency [2]: inactive | Potency [4]: inactive | Potency [5]: inactive | Potency [6]: inactive | Potency [7]: inactive

CC(C)CCON=O
outcome [1]: inactive | Potency [2]: inactive | Potency [12]: inactive | Potency [4]: inactive | Potency [5]: inactive | Potency [6]: inactive | Potency [7]: inactive

CC(C)Nc1ccc(Nc2ccccc2)cc1
outcome [1]: inactive | Potency [2]: inactive | outcome [3]: inactive | Potency [4]: 12.6 µM (active) | Potency [6]: 39.8 µM (active) | Potency [7]: 25.1 µM (active)

ClC(Cl)(Cl)Cl
outcome [1]: inactive | Potency [2]: inactive | Potency [4]: inactive | Potency [5]: inactive | Potency [6]: inactive | Potency [7]: inactive

Clc1ccccc1Cl
outcome [1]: inactive | Potency [2]: inactive | Potency [4]: inactive | Potency [5]: inactive | Potency [6]: inactive | Potency [7]: inactive

C[C@H]1CC[C@@H]2[C@@H](C)[C@H]3[C@H](C[C@H]4[C@@H]5CC=C6CC(O[C@@H]7O[C@H](CO)[C@H](O)[C@H](O[C@@H]8O[C@H](CO)[C@@H](O)[C@H](O)[C@H]8O)[C@H]7O[C@H]7O[C@@H](C)[C@H](O)[C@@H](O)[C@H]7O)CC[C@]6(C)[C@H]5CC[C@]34C)N2C1 (some centres not stated)
outcome [1]: inactive | Potency [2]: inactive | Potency [12]: inactive | Potency [4]: inactive | Potency [6]: 31.6 µM (active) | Potency [7]: 12.6 µM (active)

Oc1cc(Cl)c(Cl)cc1Cl
outcome [1]: inactive | Potency [2]: inactive | Potency [4]: inactive | Potency [5]: inactive | Potency [6]: inactive | Potency [7]: inactive
